In assay [1] the target is Paired box protein Pax-6 (Homo sapiens) (UniProt P26367). The experiment in a line: ATG_Pax6_CIS: Attagene CIS-FACTORIAL HepG2 Assay for human Paired Box 6 (PAX6) (AID 2282956). The settings on record: HepG2 CIS-FACTORIAL PAX6 reporter transcription, RNA readout; actives raise or lower the signal. The method, boiled down:
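DMSO-referenced bidirectional fits of reporter mRNA fluorescence; HepG2 with transient cis-promoter MRTUs, 24 h post-dose, RT-PCR plus capillary electrophoresis detection.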

The nature of assay [2]: ATG_PXRE_CIS: Attagene CIS-FACTORIAL HepG2 Assay for human Pregnane X Receptor Element (PXRE) (AID 2282957). The settings on record: HepG2 Attagene CIS-FACTORIAL PXRE reporter, mRNA; actives raise or lower the signal. Put shortly: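 Using HepG2 transfected with multiple reporter transcription units, endogenous factor-driven transcription was scored as reporter mRNA after 24 h exposure.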

A short description of assay [3]: ATG_PPRE_CIS: Attagene CIS-FACTORIAL HepG2 Assay for human Peroxisome Proliferator-activated Response Element (PPRE) (AID 2282958). The settings on record: HepG2 PPRE cis-element reporter, Attagene transcription factor profiling; actives raise or lower the signal. The method, boiled down:
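DMSO served as negative control and baseline for bidirectional curve fitting. Signal came from PPRE-regulated reporter mRNA in HepG2 cells, measured 24 h post-dosing by RT-PCR, 6-FAM primer extension and capillary electrophoresis.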

Assay [4] in a line: ATG_RORE_CIS: Attagene CIS-FACTORIAL HepG2 Assay for human RAR-related Orphan Receptor Element (RORE) (AID 2282959). The settings on record: HepG2 Attagene cis-factorial RORE reporter, mRNA; actives raise or lower the signal. Put shortly: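 Transfect HepG2 with MRTUs; treat 24 h; extract RNA; RT with oligo(dT); PCR with reporter-specific primers; 6-FAM primer extension; HpaI digest 2 h at 37 C; capillary electrophoresis. Fit vs DMSO, bidirectional.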

Assay [5] in a line: ATG_Sox_CIS: Attagene CIS-FACTORIAL HepG2 Assay for human SRY-box transcription factor (SOX) (AID 2282960). Conditions: HepG2 Attagene cis-factorial SOX reporter, mRNA; actives raise or lower the signal. Put shortly:
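Fluorescence-labelled cDNA fragments from reporter transcripts, sized by CE, give the signal. Cells: HepG2, transiently transfected with cis-regulated reporter units. Exposure 24 h; DMSO negative control; bidirectional curve fitting.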

The target of assay [6] is Transcription factor Sp1 (Homo sapiens) (UniProt P08047). The experiment in a line: ATG_Sp1_CIS: Attagene CIS-FACTORIAL HepG2 Assay for human Specificity Protein 1 (Sp1) (AID 2282961). The settings on record: HepG2 Sp1 cis-reporter transcription, actives raise or lower the signal. The method, boiled down: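 Chemicals are dosed onto HepG2 cells transfected with multiple cis-promoter reporter constructs, and after 24 h reporter RNA is reverse-transcribed, PCR-amplified and resolved by capillary electrophoresis for fluorescence quantitation; activity is scored up or down against DMSO.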
Chain of Transcription factor Sp1 (Homo sapiens) (P08047 whole entry, looked up): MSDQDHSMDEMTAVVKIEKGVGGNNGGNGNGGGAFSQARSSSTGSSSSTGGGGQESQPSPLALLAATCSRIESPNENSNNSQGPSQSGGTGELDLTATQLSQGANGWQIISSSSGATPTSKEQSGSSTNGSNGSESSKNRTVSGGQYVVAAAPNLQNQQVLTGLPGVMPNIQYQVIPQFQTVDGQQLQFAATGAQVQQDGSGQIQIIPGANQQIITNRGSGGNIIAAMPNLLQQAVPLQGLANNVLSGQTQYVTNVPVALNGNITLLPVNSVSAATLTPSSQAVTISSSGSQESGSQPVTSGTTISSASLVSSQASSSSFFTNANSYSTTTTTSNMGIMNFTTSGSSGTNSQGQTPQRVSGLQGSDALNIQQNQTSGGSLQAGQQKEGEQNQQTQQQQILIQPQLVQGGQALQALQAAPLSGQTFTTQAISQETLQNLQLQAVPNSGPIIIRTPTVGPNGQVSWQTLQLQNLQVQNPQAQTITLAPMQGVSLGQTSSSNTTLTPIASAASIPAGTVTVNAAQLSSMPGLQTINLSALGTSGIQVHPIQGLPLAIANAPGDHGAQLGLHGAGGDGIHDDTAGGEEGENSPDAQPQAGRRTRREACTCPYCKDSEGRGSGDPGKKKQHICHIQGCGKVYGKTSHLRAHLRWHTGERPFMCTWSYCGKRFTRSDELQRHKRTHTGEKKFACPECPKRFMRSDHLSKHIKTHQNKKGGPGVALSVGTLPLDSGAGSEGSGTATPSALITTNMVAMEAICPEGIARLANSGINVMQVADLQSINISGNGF

Assay [7] in a line: ATG_SREBP_CIS: Attagene CIS-FACTORIAL HepG2 Assay for human Sterol Regulatory Element Binding (SREBP) (AID 2282962). Conditions: HepG2 Attagene cis-factorial SREBP reporter, mRNA; actives raise or lower the signal. The method, boiled down:
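In this cis-format assay, HepG2 liver cells express reporters controlled by promoter elements responsive to native transcription factors. Exposure lasts 24 h; reporter mRNA fluorescence from capillary electrophoresis gives the signal, fitted bidirectionally against DMSO.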

The target of assay [8] is Signal transducer and activator of transcription 3 (Homo sapiens) (UniProt P40763). As to the kind of experiment: ATG_STAT3_CIS: Attagene CIS-FACTORIAL HepG2 Assay for human Signal Transducer and Activator of Transcription 3 (STAT3) (AID 2282963). The settings on record: HepG2, Attagene cis-factorial STAT3 reporter transcription; actives raise or lower the signal. The method, boiled down: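 Readout is reporter transcript quantified by RT-PCR and capillary electrophoresis, with 6-FAM primer extension and HpaI digestion. Total RNA is taken 24 h after dosing transiently transfected HepG2 carrying cis-regulated reporter units. Bidirectional fit against DMSO.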
Chain of Signal transducer and activator of transcription 3 (Homo sapiens) (P40763 whole entry, looked up): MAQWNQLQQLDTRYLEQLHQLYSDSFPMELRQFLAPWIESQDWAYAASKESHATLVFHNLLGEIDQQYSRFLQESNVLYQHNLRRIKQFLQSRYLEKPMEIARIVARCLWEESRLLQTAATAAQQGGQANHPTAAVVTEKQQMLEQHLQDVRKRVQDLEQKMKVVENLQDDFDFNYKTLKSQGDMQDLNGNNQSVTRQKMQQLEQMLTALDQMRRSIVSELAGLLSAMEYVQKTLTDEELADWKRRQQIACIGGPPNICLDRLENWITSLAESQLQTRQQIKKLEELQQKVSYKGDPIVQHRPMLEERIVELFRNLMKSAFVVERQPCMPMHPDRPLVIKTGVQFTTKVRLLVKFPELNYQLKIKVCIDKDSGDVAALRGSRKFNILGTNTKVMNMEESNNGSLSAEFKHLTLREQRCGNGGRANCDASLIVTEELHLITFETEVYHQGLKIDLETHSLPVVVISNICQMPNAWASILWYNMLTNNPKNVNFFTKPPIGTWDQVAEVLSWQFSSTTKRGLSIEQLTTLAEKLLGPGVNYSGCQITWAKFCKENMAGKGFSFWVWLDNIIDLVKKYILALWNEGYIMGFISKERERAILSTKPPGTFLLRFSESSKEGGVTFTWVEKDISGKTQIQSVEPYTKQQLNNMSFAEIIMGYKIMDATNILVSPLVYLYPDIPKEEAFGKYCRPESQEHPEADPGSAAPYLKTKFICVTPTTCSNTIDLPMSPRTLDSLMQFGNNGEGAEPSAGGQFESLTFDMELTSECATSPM

The nature of assay [9]: ATG_TA_CIS: Attagene CIS-FACTORIAL HepG2 Assay for human TA Basal Promoter (AID 2282964). The settings on record: HepG2 Attagene CIS-factorial TA basal promoter reporter; actives raise or lower the signal. Put shortly: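 Read-out: fluorescent reporter-transcript fragments resolved by capillary electrophoresis after RT-PCR and HpaI digestion. Source: HepG2 cells carrying transiently transfected multi-reporter cis constructs, treated 24 h. Endpoint fitted bidirectionally relative to DMSO.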

The nature of assay [10]: ATG_TCF_b_cat_CIS: Attagene CIS-FACTORIAL HepG2 Assay for human T-Cell-Factor with beta-catenin (TCF/b-cat) (AID 2282965). Conditions: HepG2 TCF/beta-catenin cis-reporter transcription, actives raise or lower the signal. Put shortly:
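Measured: reporter mRNA in HepG2 transiently transfected with cis-promoter reporter units, 24 h after chemical addition. Fitting was bidirectional, DMSO as negative control.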

Molecules are shown by their SMILES. Active and inactive are the calls of the source. The calls were made as follows: active = hit-call score of the fitted dose curve at least 0.9, where 1 is the maximum; inactive = score below 0.9.

Chain of Paired box protein Pax-6 (Homo sapiens) (P26367 whole entry, looked up): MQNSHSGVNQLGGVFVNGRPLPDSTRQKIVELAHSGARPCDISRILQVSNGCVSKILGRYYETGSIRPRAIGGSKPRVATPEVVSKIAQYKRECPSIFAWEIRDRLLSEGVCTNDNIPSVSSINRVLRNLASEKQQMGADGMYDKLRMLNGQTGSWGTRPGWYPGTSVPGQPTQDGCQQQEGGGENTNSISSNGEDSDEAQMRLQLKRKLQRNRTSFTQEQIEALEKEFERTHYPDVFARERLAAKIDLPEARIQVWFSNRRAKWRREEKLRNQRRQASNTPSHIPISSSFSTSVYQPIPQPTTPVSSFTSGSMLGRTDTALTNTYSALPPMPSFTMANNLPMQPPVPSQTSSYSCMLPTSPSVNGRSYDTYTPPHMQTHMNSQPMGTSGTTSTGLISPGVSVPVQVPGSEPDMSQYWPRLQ

Turning to `O=CC=O`, the compound was classed as inactive in assay [1], in assay [3], in assay [4], in [5], in [6] and in [7]. Moreover, the compound was classed as inactive in [8], in [9] and in assay [10]. Besides, the AC50 in assay [2] is 4.55 µM (active).
Turning to `Oc1c(I)cc(I)cc1I`, the AC50 in assay [1] is 77.1 µM (active); in assay [3] it was 64.2 µM (active); in assay [4], 31.1 µM (active); in assay [5], 160 µM (active); in assay [9], 55.8 µM (active); in [10], 25.9 µM (active). In addition, the result in [2], in [6], in assay [7] and in assay [8] was inactive.
On to `Cn1sc(Cl)cc1=O`, for which the call in assay [1], in assay [2], in assay [4], in assay [6], in assay [7] and in assay [8] was inactive. The compound was called inactive in assay [9] and in assay [10]. The AC50 in assay [3] is 100 µM (active).
With `CCC(C)(C)c1ccc(O)c(C(C)(C)CC)c1`, the result in [1], in [4], in assay [5], in assay [6], in assay [7] and in assay [8] was inactive. The compound was called inactive in assay [9] and in [10]. Besides, the AC50 in assay [2] is 2.73 µM (active); in assay [3], 11.1 µM (active).
Consider `C=CC(=O)N(C)C`, for which the outcome in assay [1], in [2], in assay [3], in assay [4], in assay [6] and in assay [7] was inactive. The result in [8], in assay [9] and in assay [10] was inactive.
Regarding `CCOP(=S)(OCC)Oc1nc(Cl)c(Cl)cc1Cl`, the compound was classed as inactive in [1], in assay [3], in assay [4], in assay [5], in assay [8] and in assay [9]. Also, in assay [10], the call was inactive. The half-maximal activity concentration (AC50) in assay [2] was 5.24 µM (active); in [6], 65.3 µM (active); in assay [7], 68.1 µM (active).
In the case of `CCOC(=O)CP(=O)(OCC)OCC`, the compound was called inactive in assay [1], in [3], in [4], in [6], in assay [7] and in assay [8]. Moreover, the outcome in [9] and in [10] was inactive. For the same compound, in [2], the AC50 was 100 µM (active).
For `CC(=O)[O][Hg][c]1ccccc1`, the compound was called inactive in [1], in [3], in assay [5], in assay [7], in assay [8] and in assay [9]. In addition, the outcome in [10] was inactive. The AC50 in assay [2] was 3.71 µM (active); in assay [4] it was 3.71 µM (active); in assay [6] it was 2.87 µM (active).
Consider `C=CC(=O)OCCCCCC(C)C`, for which the outcome in [1], in [3], in assay [4], in assay [6], in [7] and in assay [8] was inactive. Also, the call in assay [9] and in assay [10] was inactive. The AC50 in assay [2] is 69.5 µM (active).
Turning to `CCCCCCCCC(=O)NCc1ccc(O)c(OC)c1`, the call in assay [1], in assay [3], in assay [4], in assay [6], in [7] and in [8] was inactive. Moreover, the compound was classed as inactive in assay [9] and in [10]. Further, the AC50 in [2] was 26.2 µM (active).
For the compound `OCc1ccco1`, the result in assay [1], in assay [3], in assay [4], in [5], in assay [6] and in assay [7] was inactive. In addition, the compound was classed as inactive in assay [8], in [9] and in assay [10]. Besides, in assay [2], the AC50 was 39.7 µM (active).
Turning to `CCOP(=O)(CN(CCO)CCO)OCC`, the compound was classed as inactive in assay [1], in assay [2], in assay [3], in assay [4], in assay [5] and in assay [6]. In addition, the compound was called inactive in [7], in [8], in assay [9] and in assay [10].
For the compound `NC(=S)Nc1ccccc1`, the call in assay [1], in assay [2], in assay [3], in assay [4], in assay [6] and in assay [7] was inactive. Moreover, the compound was called inactive in assay [8], in assay [9] and in assay [10].
As to `CC(=[OH+])/C=C(/C)[O-].CC(=[OH+])/C=C(/C)[O-].CC(=[OH+])/C=C(/C)[O-].[Fe]`, the outcome in assay [1], in [2], in assay [3], in assay [4], in assay [5] and in [6] was inactive. Also, the outcome in assay [7], in assay [8], in assay [9] and in assay [10] was inactive.
As to `N#CCc1ccc(Cl)cc1`, the call in assay [1], in assay [3], in assay [4], in assay [5], in [6] and in assay [7] was inactive. The outcome in assay [8], in assay [9] and in assay [10] was inactive. Further, in assay [2], the AC50 is 48.5 µM (active).
In the case of `CC(=O)C(Cl)C(=O)N(C)C` (stereo unspecified), the call in [1], in assay [2], in assay [3], in assay [4], in [6] and in assay [7] was inactive. Further, the result in [8], in assay [9] and in assay [10] was inactive.
Regarding `N#CCCO`, the outcome in [1], in assay [2], in assay [3], in assay [4], in [5] and in [6] was inactive. The outcome in assay [7], in [8], in [9] and in assay [10] was inactive.
With `O=c1[nH]c(=O)[nH]c(=O)[nH]1`, the compound was classed as inactive in [1], in assay [2], in assay [3], in [4], in assay [5] and in assay [6]. The compound was classed as inactive in assay [7], in assay [8], in assay [9] and in assay [10].
As for `CC1(C)CCC(Cc2ccc(Cl)cc2)C1(O)Cn1cncn1` (stereo unspecified), the result in assay [1], in assay [3], in [4], in assay [6], in [8] and in [9] was inactive. Further, in assay [10], the outcome was inactive. In addition, the AC50 is 2.43 µM (active) in assay [2] and 9.3 µM (active) in assay [7].
As to `O=C(Cl)c1ccc(Cl)cc1`, the call in assay [1], in assay [2], in [3], in assay [4], in assay [5] and in assay [6] was inactive. In addition, the compound was called inactive in assay [7], in assay [8], in [9] and in assay [10].
For the compound `N#CN=C(N)N`, the call in assay [1], in assay [2], in assay [3], in assay [4], in [6] and in assay [7] was inactive. Besides, the outcome in assay [8], in assay [9] and in assay [10] was inactive.
For the compound `CCN(CC)C(=O)Cl`, the result in assay [1], in assay [2], in assay [3], in assay [4], in [5] and in assay [6] was inactive. Besides, the call in assay [7], in [8], in assay [9] and in assay [10] was inactive.
Take `O=Cc1cccc(Oc2ccccc2)c1`: the outcome in assay [1], in assay [2], in assay [3], in assay [4], in [5] and in assay [6] was inactive. The call in [7], in assay [8], in assay [9] and in assay [10] was inactive.

For the origin of these results see PubChem BioAssay (EPA / NIEHS).
